{"source": "PubChem BioAssay (NCATS)", "note": "A number with no mark means an inactive call. Records with an inconclusive call do not appear. Calls of active or inactive are those of the source. Calls follow the shape of the dose curve; as a rule, active = well fitted inhibition curve with a large enough effect; inconclusive = small, poorly fitted or top-dose-only effect; inactive = no such curve, though single readings can be large or run the other way."}
{"molecular_target": "Single-stranded DNA cytosine deaminase (Homo sapiens) (UniProt Q9GZX7)", "sequence (Q9GZX7 whole entry, looked up)": "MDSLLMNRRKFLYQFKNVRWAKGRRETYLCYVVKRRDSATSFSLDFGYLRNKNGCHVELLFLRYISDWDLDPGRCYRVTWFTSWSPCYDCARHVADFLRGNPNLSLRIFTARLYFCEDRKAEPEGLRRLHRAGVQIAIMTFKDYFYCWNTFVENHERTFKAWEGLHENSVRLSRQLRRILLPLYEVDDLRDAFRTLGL", "test": "Validation qHTS assay for inhibitors of Activation Induced Cytidine Deaminase (AID): AID signal (AID 1347429); also: potency is read from the fitted curve at half-maximal effect; as to activity change, negative = inhibition: % is scaled to controls: 0 for no effect and ±100 for the full control effect", "details": "Recombinant AID, FRET ssDNA deamination with UDG, fluorescence; series mostly up to 115 µM; activity change, negative = inhibition: at the top concentration", "summary_of_the_method": "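Fluorescence at 540 nm excitation and 590 nm emission reports ssDNA cytosine deamination by AID, with UDG in the same well. Compound-treated reactions ran 4 hr at room temperature with DJC20/DJC23 substrate, followed by 30 min NaOH treatment.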", "units": {"activity change, negative = inhibition": "%"}}
{"compound": "CCN(CC)CCCN(c1ccccc1)C1Cc2ccccc2C1", "activity change, negative = inhibition": 40.3}
{"compound": "CCN(CC)CC(=O)Nc1c(C)cccc1C", "activity change, negative = inhibition": 28.3}
{"compound": "C[N+](C)(C)CCOC(=O)CCC(=O)OCC[N+](C)(C)C", "activity change, negative = inhibition": 19.3}
{"compound": "CCO/C([O-])=N/c1c[n+](N2CCOCC2)no1", "activity change, negative = inhibition": 13.5}
{"compound": "CCc1c(C)[nH]c2c1C(=O)C(CN1CCOCC1)CC2", "note": "(centres undefined)", "activity change, negative = inhibition": 195}
{"compound": "Cc1nc2sccn2c(=O)c1CCN1CCC(=C(c2ccc(F)cc2)c2ccc(F)cc2)CC1", "activity change, negative = inhibition": -6.35}
{"compound": "CCCN1C[C@H](CSC)C[C@@H]2c3cccc4[nH]cc(c34)C[C@H]21", "activity change, negative = inhibition": 89}
{"compound": "CCn1ccnc1CC1COc2ccccc2O1", "note": "(centres undefined)", "activity change, negative = inhibition": 10.3}
{"compound": "CC(C)COCC(CN(Cc1ccccc1)c1ccccc1)N1CCCC1", "note": "(centres undefined)", "activity change, negative = inhibition": 44.2}
{"compound": "NC(=O)c1ncn([C@@H]2O[C@H](CO)[C@@H](O)[C@H]2O)c1O", "activity change, negative = inhibition": 19.4}
{"compound": "COc1ccc([C@@H]2Sc3ccccc3N(CCN(C)C)C(=O)[C@@H]2OC(C)=O)cc1", "activity change, negative = inhibition": 14.8}
{"compound": "CC(=O)[C@]1(O)Cc2c(O)c3c(c(O)c2[C@@H](O[C@H]2C[C@H](N)[C@H](O)[C@H](C)O2)C1)C(=O)c1ccccc1C3=O", "Potency": "2 µM (active)"}
{"compound": "C[C@]12CCC(=O)C=C1CC[C@@H]1[C@@H]2CC[C@@]2(C)[C@H]1CC[C@]2(O)C(=O)CO", "activity change, negative = inhibition": 7.72}
{"compound": "CCN1CCc2nc(N)oc2CC1", "activity change, negative = inhibition": 207}
{"compound": "CN/C(=C\\[N+](=O)[O-])NCCSCc1ccc(CN(C)C)o1", "activity change, negative = inhibition": 273}
{"compound": "COc1ccc(CCN(C)CCCC(C#N)(c2cc(OC)c(OC)c(OC)c2)C(C)C)cc1OC", "note": "(centres undefined)", "activity change, negative = inhibition": 8.04}
{"compound": "CNCCCN1c2ccccc2CCc2ccccc21", "activity change, negative = inhibition": 16.9}
{"compound": "CNCCC(Oc1ccccc1OC)c1ccccc1", "note": "(centres undefined)", "activity change, negative = inhibition": 18}
{"compound": "O=C(CCNNC(=O)c1ccncc1)NCc1ccccc1", "activity change, negative = inhibition": 14.4}
{"compound": "C[N+](C)(C)CCOC(N)=O", "activity change, negative = inhibition": 17.3}
{"compound": "c1cnc(N2CCN(Cc3ccc4c(c3)OCO4)CC2)nc1", "activity change, negative = inhibition": 17.2}
{"compound": "CN(C)CCCN1c2ccccc2Sc2ccccc21", "activity change, negative = inhibition": 6.13}
{"compound": "O=C1CC2(CCCC2)CC(=O)N1CCCCN1CCN(c2ncccn2)CC1", "activity change, negative = inhibition": 3.21}
{"compound": "C(=C\\c1ccccc1)/CN1CCN(C(c2ccccc2)c2ccccc2)CC1", "activity change, negative = inhibition": -4.07}
{"compound": "NC(Cc1ccc(Cl)cc1)C(=O)O", "note": "(centres undefined)", "activity change, negative = inhibition": 20.8}
{"compound": "NC(=O)c1cn(Cc2c(F)cccc2F)nn1", "activity change, negative = inhibition": -3.84}
{"compound": "CCCN(CCC)C(=O)C(CCC(=O)O)NC(=O)c1ccccc1", "note": "(centres undefined)", "activity change, negative = inhibition": 4.16}
{"compound": "CC(N=C(NC#N)Nc1ccncc1)C(C)(C)C", "note": "(centres undefined)", "activity change, negative = inhibition": -4.54}
{"compound": "CC(=O)OCC1=C(C(=O)O)N2C(=O)[C@@H](NC(=O)Cc3cccs3)[C@H]2SC1", "activity change, negative = inhibition": 52.8}
{"compound": "CSc1ccc(C(=O)c2[nH]c(=O)[nH]c2C)cc1", "activity change, negative = inhibition": 24.7}
{"compound": "COC(=O)[C@@H](N)Cc1ccc(O)c(O)c1", "activity change, negative = inhibition": 19.5}
{"compound": "c1cc(CN2CCCCC2)cc(OCCCNc2nc3ccccc3s2)c1", "activity change, negative = inhibition": 8.83}
{"compound": "Cc1cccc(C)c1NC(=O)C(C)N", "note": "(centres undefined)", "activity change, negative = inhibition": 14}
{"compound": "NCCCNCCSP(=O)(O)O", "activity change, negative = inhibition": 17.3}
{"compound": "Cc1scc2c1N(C(=O)CN1CCN(C)CC1)c1ccccc1NC2=O", "activity change, negative = inhibition": 26.3}
{"system": "not listed separately", "test": "Primary qHTS for inhibitors of La Crosse Virus (LACV) - induced cell death in SH-SY5Y cells (AID 1508616);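 also: top concentration of the series differs between compounds; 0% = infected DMSO wells and 100% = uninfected DMSO wells; higher means more rescue of cells from virus-induced death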", "details": "SH-SY5Y LACV cytopathicity rescue, ATP luminescence, 6 d; series mostly up to 9.63 µM; activity change: at the top concentration", "summary_of_the_method": "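Protection against LACV-induced cell death is scored in SH-SY5Y cells exposed to compounds and virus (0.01 MOI) for 6 days. Data normalized to virus-infected DMSO wells and virus-free DMSO wells.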"}
{"compound": "CCN(CC)CCCN(c1ccccc1)C1Cc2ccccc2C1", "Potency": "inactive"}
{"compound": "CCN(CC)CC(=O)Nc1c(C)cccc1C", "Potency": "inactive"}
{"compound": "C[N+](C)(C)CCOC(=O)CCC(=O)OCC[N+](C)(C)C", "Potency": "inactive"}
{"compound": "CCO/C([O-])=N/c1c[n+](N2CCOCC2)no1", "Potency": "inactive"}
{"compound": "CCc1c(C)[nH]c2c1C(=O)C(CN1CCOCC1)CC2", "note": "(centres undefined)", "Potency": "inactive"}
{"compound": "Cc1nc2sccn2c(=O)c1CCN1CCC(=C(c2ccc(F)cc2)c2ccc(F)cc2)CC1", "Potency": "inactive"}
{"compound": "CCCN1C[C@H](CSC)C[C@@H]2c3cccc4[nH]cc(c34)C[C@H]21", "Potency": "inactive"}
{"compound": "CCn1ccnc1CC1COc2ccccc2O1", "note": "(centres undefined)", "Potency": "inactive"}
{"compound": "CC(C)COCC(CN(Cc1ccccc1)c1ccccc1)N1CCCC1", "note": "(centres undefined)", "Potency": "inactive"}
{"compound": "NC(=O)c1ncn([C@@H]2O[C@H](CO)[C@@H](O)[C@H]2O)c1O", "Potency": "inactive"}
{"compound": "COc1ccc([C@@H]2Sc3ccccc3N(CCN(C)C)C(=O)[C@@H]2OC(C)=O)cc1", "Potency": "inactive"}
{"compound": "CC(=O)[C@]1(O)Cc2c(O)c3c(c(O)c2[C@@H](O[C@H]2C[C@H](N)[C@H](O)[C@H](C)O2)C1)C(=O)c1ccccc1C3=O", "activity change": "3.9%"}
{"compound": "C[C@]12CCC(=O)C=C1CC[C@@H]1[C@@H]2CC[C@@]2(C)[C@H]1CC[C@]2(O)C(=O)CO", "Potency": "inactive"}
{"compound": "CCN1CCc2nc(N)oc2CC1", "Potency": "inactive"}
{"compound": "CN/C(=C\\[N+](=O)[O-])NCCSCc1ccc(CN(C)C)o1", "Potency": "inactive"}
{"compound": "COc1ccc(CCN(C)CCCC(C#N)(c2cc(OC)c(OC)c(OC)c2)C(C)C)cc1OC", "note": "(centres undefined)", "Potency": "inactive"}
{"compound": "CNCCCN1c2ccccc2CCc2ccccc21", "activity change": "-4.88% [at 4.29 µM]"}
{"compound": "CNCCC(Oc1ccccc1OC)c1ccccc1", "note": "(centres undefined)", "activity change": "1.51% [at 4.29 µM]"}
{"compound": "O=C(CCNNC(=O)c1ccncc1)NCc1ccccc1", "Potency": "inactive"}
{"compound": "C[N+](C)(C)CCOC(N)=O", "Potency": "inactive"}
{"compound": "c1cnc(N2CCN(Cc3ccc4c(c3)OCO4)CC2)nc1", "Potency": "inactive"}
{"compound": "CN(C)CCCN1c2ccccc2Sc2ccccc21", "activity change": "-10.9% [at 4.29 µM]"}
{"compound": "O=C1CC2(CCCC2)CC(=O)N1CCCCN1CCN(c2ncccn2)CC1", "Potency": "inactive"}
{"compound": "C(=C\\c1ccccc1)/CN1CCN(C(c2ccccc2)c2ccccc2)CC1", "Potency": "inactive"}
{"compound": "NC(Cc1ccc(Cl)cc1)C(=O)O", "note": "(centres undefined)", "Potency": "inactive"}
{"compound": "NC(=O)c1cn(Cc2c(F)cccc2F)nn1", "Potency": "inactive"}
{"compound": "CCCN(CCC)C(=O)C(CCC(=O)O)NC(=O)c1ccccc1", "note": "(centres undefined)", "Potency": "inactive"}
{"compound": "CC(N=C(NC#N)Nc1ccncc1)C(C)(C)C", "note": "(centres undefined)", "Potency": "inactive"}
{"compound": "CC(=O)OCC1=C(C(=O)O)N2C(=O)[C@@H](NC(=O)Cc3cccs3)[C@H]2SC1", "Potency": "inactive"}
{"compound": "COC(=O)[C@@H](N)Cc1ccc(O)c(O)c1", "activity change": "-18.2% [at 4.29 µM]"}
{"compound": "c1cc(CN2CCCCC2)cc(OCCCNc2nc3ccccc3s2)c1", "Potency": "inactive"}
{"compound": "Cc1cccc(C)c1NC(=O)C(C)N", "note": "(centres undefined)", "Potency": "inactive"}
{"compound": "NCCCNCCSP(=O)(O)O", "Potency": "inactive"}
{"compound": "Cc1scc2c1N(C(=O)CN1CCN(C)CC1)c1ccccc1NC2=O", "Potency": "inactive"}
